The structures appear in SMILES notation. Results filed as inconclusive are left out. Unmarked numbers belong to inactive results. Cut-off read from the data, not from the text of the source: active = percent of DMSO control GFP below about 86%; inactive = the rest, inconclusive results apart.

The assay is described as follows: yeast TOR pathway RPL19A-GFP modulators, primary screen, cell-based, S. cerevisiae, multiplex flow cytometry (AID 1862).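 Note: lower values mimic rapamycin by blocking the RPL19A rise seen in DMSO cells.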 The note with it: S. cerevisiae RPL19A-GFP strain, flow cytometry fluorescence, 3 h; at 10 µM; stronger effect = lower value. On the technique in general: Flow cytometry measures light scatter and fluorescence of single cells or particles in a stream.
Turning to `Cc1nc(-c2coc3c(CN(C)C)c(O)ccc3c2=O)cs1`, the percent of DMSO control GFP is 92.6%.
For the compound `COCCCN1C(=O)C(=O)/C(=C(/O)c2ccc3c(c2)CC(C)O3)C1c1cccnc1` (centres undefined), the percent of DMSO control GFP was 101%.
`O=C(Nc1ccccc1C(=O)N1CCCCCC1)c1ccccc1Cl`: the percent of DMSO control GFP is 103%.
Take `Fc1ccc(-c2cc(-c3ccccc3)nc(-n3cccn3)n2)cc1`: the percent of DMSO control GFP is 96.5%.
To `NS(=O)(=O)c1cc2c(cc1Cl)NC(C(Cl)Cl)NS2(=O)=O` (centres undefined) belongs 100%; to `CCC(C(=O)Nc1ccc2c(c1)OCCO2)c1ccccc1` (centres undefined), 103%.
Then `c1ccc(CNc2ncnc3nc[nH]c23)cc1`, with 103%.
To `Cc1cc(/C=N/O)c(C)n1-c1ccc(Br)cc1` belongs 100%; to `COc1ccc(/C=C/C(=O)c2cc3cccc(OC)c3oc2=O)cc1`, 103%.
Regarding `Cc1ccc(C2=NOC(=O)/C2=C\C=C\c2ccccc2)cc1`, the percent of DMSO control GFP is 107%.
For `CCc1ccc(/C=C2\Oc3cc(OC(=O)N4CCOCC4)ccc3C2=O)cc1`, the percent of DMSO control GFP was 98.7%.
To `COc1cc(NC(=S)NN2CCN(C)CC2)cc(OC)c1OC` belongs 105%; to `C[C@]12CCC3C(CC=C4C[C@@H](O)CC[C@@]43C)C1CCC2[C@]1(C)CCC(=O)O1` (some centres undefined), 102%.
To `COC(=O)c1cc(OC)c(OC)cc1NC(=O)CN1C(=O)c2ccccc2C1=O` belongs 97.1%.
As to `c1ccc(CN(CC2=NCCN2)c2ccccc2)cc1`, the percent of DMSO control GFP is 87.8%.
In the case of `Cc1oncc1C(=O)Nc1ccc(C(F)(F)F)cc1`, the percent of DMSO control GFP is 95.7%.
`Cn1cc(C2N3CC4(C)CN2CC(C)(C3)C4=O)c2ccccc21` (centres undefined): the percent of DMSO control GFP is 102%.
As to `CCCCOc1cc(C(=O)NCCN(CC)CC)c2ccccc2n1`, the percent of DMSO control GFP was 94.8%.
Take `O=C(CSCc1ccccc1)NCCCN1CCOCC1`: the percent of DMSO control GFP was 97.9%.
Consider `COC(=O)c1ccc(OCCCCN2CC(C)OC(C)C2)cc1` (centres undefined), for which the percent of DMSO control GFP was 104%.
To `CCOc1ccc(C(=O)NC(C)C2COc3ccccc3O2)cc1` (centres undefined) belongs 99.5%; to `CSCC[C@H](NC(=O)OC(C)(C)C)C(=O)N1CCC(C(=O)N[C@@H](C)C(=O)O)CC1`, 99.6%.
To `O=C(N/C(=C/C=C\c1ccccc1)C(=O)N1CCOCC1)c1ccc(Br)cc1` belongs 98.4%; to `COc1ccc2[nH]c(=O)c(CN(C(=O)c3ccco3)C(C)C)cc2c1`, 91.7%; to `COc1cc(-c2cccs2)cc(=O)c2c(C)oc(C)c12`, 97.6%.
On to `CCC(=O)O[C@]1(C(=O)CCl)[C@@H](C)C[C@H]2[C@@H]3CCC4=CC(=O)C=C[C@]4(C)[C@@]3(F)[C@@H](O)C[C@@]21C`, for which the percent of DMSO control GFP was 99.8%.
Then `COCCN(CCOC)Cc1c(C)[nH]c2c(C)c(C)ccc2c1=O`, with 103%; and `COc1ccccc1/C=C/C(=O)OCCN1CCOCC1`, with 99.8%; and `c1ccc(Cn2nnc3cnccc32)cc1`, with 104%.
With `Nc1cnn(C2OC(CO)C(O)C2O)c(=O)n1` (centres undefined), the percent of DMSO control GFP was 102%.
`Cc1ccc(C(=O)Nc2ccccc2C(=O)NC(C(=O)O)C(C)C)cc1` (centres undefined): the percent of DMSO control GFP was 96.7%.
In the case of `NC(CO)C(=O)NNCc1ccc(O)c(O)c1O` (centres undefined), the percent of DMSO control GFP was 98.4%.
Regarding `CC12CCCCN1CCCc1c2[nH]c2ccccc12` (centres undefined), the percent of DMSO control GFP was 99.6%.
As for `CN(C)CCN(Cc1ccc(Cl)cc1)c1ccccn1`, the percent of DMSO control GFP was 107%.
To `CSc1cccc(NC(=O)/C=C/c2ccccc2)c1` belongs 91.3%; to `Cc1oc2cc(O)cc(O)c2c(=O)c1-c1ccc2c(c1)OCCCO2`, 95.6%; to `CNC(=O)Oc1ccc2c(c1)[C@]1(C)CCN(C)[C@@H]1N2C`, 104%.
As to `CCCCNc1ccc(C(=O)OCCN(C)C)cc1`, the percent of DMSO control GFP is 101%.
With `O=C(COc1cc(O)c2c(=O)c3ccccc3oc2c1)OCc1ccccc1`, the percent of DMSO control GFP was 101%.
